The experiment deals with Alpha-bungarotoxin (Bungarus multicinctus) (UniProt P60615). Briefly: alpha-bungarotoxin binders on microarray, profiling panel, artefact control for SMM control protein annotation, biochemical, small-molecule microarray, Alexa647 label, 635/667 nm fluorescence (AID 1117). The note with it: alpha-BTX-A647 binding fluorescence, higher = more signal.
Alpha-bungarotoxin (Bungarus multicinctus), sequence (P60615 whole entry, looked up): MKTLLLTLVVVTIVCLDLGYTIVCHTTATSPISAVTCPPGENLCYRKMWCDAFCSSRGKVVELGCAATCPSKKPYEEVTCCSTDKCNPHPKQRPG
`CCOC(=O)C[C@H]1[C@H](OC(=O)Cc2ccc3c(c2)OCO3)[C@@H](NC(=O)C2CCCCC2)c2cc(OCCCO)ccc2N1C(=O)c1ccccc1` had a composite z-score of 0.262. Regarding `O=C(NCc1ccc(F)cc1)[C@H]1C[C@H]2C(=O)NCC(=O)N2[C@H]1c1ccc(O)cc1`, the composite z-score was -0.144. On to `CN(C)c1ccc(C(O)C2C=CC3C(=O)NC(=O)C3N2Nc2ccccn2)cc1` (stereo not given), for which the composite z-score came to 0.162. For the molecule `COc1ccc([Si](C)(C)[C@@H]2[C@@H](CC(=O)N(CCO)Cc3ccccc3)O[C@]3(C(=O)N(Cc4cccc(N5CCCCC5=O)c4)c4ccccc43)[C@H]2C)cc1`, the composite z-score turned out to be 0.672. Turning to `CCOC(=O)C[C@H]1[C@H](OC(=O)c2ccc(C(=O)c3ccccc3)cc2)[C@@H](NC(=O)C2CCCCC2)c2cc(OCCCO)ccc2N1C(=O)c1ccc2ccccc2n1`, the composite z-score turned out to be 0.673.

Source of the values: PubChem BioAssay.
